The source made the active and inactive calls. Where a call stands in place of a potency, no number is given. The call rests on the fitted dose curve; in most records, active means well fitted curve in the direction sought with a large enough effect in the repeat runs; inconclusive means weak or mixed curves; inactive means flat fitted curve, though single readings scatter.

The values that follow come from PubChem BioAssay (Tox21).

The assay is described as follows: qHTS assay to test for compound auto fluorescence at 535 nm (green) in HepG2 cells (AID 720675). Conditions: green autofluorescence 485/535 nm, 1 h; series mostly up to 91.3 µM. From the text:
National Center for Advancing Translational Sciences [NCATS]
NIH Chemical Genomics Center [NCGC]
U.S. Environmental Protection Agency [EPA]
National Institutes of Environmental Health Sciences [NIEHS]
National Toxicology Program [NTP]
U.S. Food and Drug Administration [FDA]
Compound auto fluorescence often interferes with screening of the compound library against various biological targets and signaling pathways. Some of these compounds may have fluorophoric properties. Such properties may interfere with the assay outputs resulting in false positives and/or negatives. To decrease such complications and ensure the compound activities are relevant in terms of biological response, the Tox21 10K compound library was screened for auto fluorescence.
From the fluorophores used as reporter signals in our screening assays, the auto fluorescence equivalencies of compounds against three fluorophores have been evaluated: Triamterene, Fluorescein and Rose Bengal sodium for blue, green and red fluorescence, respectively. The fluorescence intensities were measured using Excitation/Emission wavelengths at 405/460nm, 485/535nm and 540/590nm for blue, green and red labels, respectively. This assay includes the green fluorescence data.
Tox21 Assay Protocol Summary:
2,000 HepG2 cells in 5 uL of culture medium (MEM containing 10% FBS) per well were dispensed into black wall/clear bottom 1536-well plates using a Multidrop Combi Dispenser (ThermoFisher Scientific, Waltham, MA). The assay plates were incubated overnight at 37 C to allow cell attachment to the well bottom, followed by the transfer of 23 nL compound or DMSO vehicle by a pintool work station (Kalypsys , San Diego, CA). After the assay plates were incubated for 1 hr at 37 C and 5% CO2, fluorescence intensities in the assay plates were measured by an Envision (PerkinElmer, Shelton, CT) plate reader using three labels for measuring blue, green and red fluorescence at […] 460, 535 and 590 nm respectively.
A general note: Quantitative high-throughput screening tests each substance at several concentrations.
Turning to `OC(CN1CCC(Cc2ccc(F)cc2)CC1)c1ccc(Cl)cc1` (stereo not given), the Potency entry is “inactive”.

`COc1ccnc(CS(=O)c2nc3ccc(OC(F)F)cc3[nH]2)c1OC` (stereo not given): the Potency entry is “inactive”.

`COc1cc2nc(N3CCN(C(=O)C4COc5ccccc5O4)CC3)nc(N)c2cc1OC` (stereo not given): the Potency entry was “inactive”. Still for that read-out and setting: as for `COC(C)(C)CCO`, the entry is “inactive”; as for `CCCCC(CC)COC(=O)COc1ccc(Cl)cc1Cl` (stereo not given), “inactive”; as for `NCCCN1CCOCC1`, “inactive”.

In the case of `O=CC1CC=CCC1` (stereo not given), the Potency result was “inactive”. Take `Cc1[nH]c(C)c(Cl)c(=O)c1Cl`: the Potency result was “inactive”.

In the case of `O=S(c1cc(Cl)cc(Cl)c1O)c1cc(Cl)cc(Cl)c1O`, the Potency entry was “inactive”. On to `CN(C)CCCN1c2ccccc2Sc2ccccc21`, for which the fluorescence, % of fluorescein control is -0.18% [at 18.6 µM] (inactive). As for `COCC(C)OC(C)=O` (stereo not given), the Potency entry is “inactive”. For `CCn1cc(C(=O)O)c(=O)c2cnc(N3CCNCC3)nc21`, the fluorescence, % of fluorescein control is -0.0874% [at 18.6 µM] (inactive). As for `CC(C)(CO)[N+](=O)[O-]`, the Potency result was “inactive”.

Consider `CCCCCCCC/C=C\CCCCCCCC(=O)OCC`, for which the Potency result was “inactive”. Consider `c1ccc(-c2ccccn2)nc1`, for which the Potency result is “inactive”. In the case of `O=[N+]([O-])c1ccc2[nH]ncc2c1`, the Potency entry was “inactive”. For the molecule `CCCCCCCCCCCC(=O)OC[C@@H](O)[C@H]1OC[C@H](OCCO)[C@H]1OCCO`, the Potency result was “inactive”. For the molecule `OCCNCc1ccccc1`, the Potency entry is “inactive”. Same read-out and setting: as for `COc1ccc(S(=O)(=O)N2C(=O)[C@@](c3ccccc3OC)(N3C[C@H](O)C[C@H]3C(=O)N(C)C)c3cc(Cl)ccc32)c(OC)c1`, the entry is “inactive”; as for `CCCCCCCN`, “inactive”. Take `COC(=O)c1ccc(I)cc1S(=O)(=O)NC(=O)Nc1nc(C)nc(OC)n1`: the Potency result was “inactive”.

`CC(COCCO)OCCO` (stereo not given): the Potency result was “inactive”. Take `CCOc1ccc(O)cc1`: the Potency entry is “inactive”. In the case of `Cc1oc2c(NC(=O)c3c(Cl)cccc3Cl)cccc2c1C(C)(C)O`, the Potency result is “inactive”.

Regarding `C=C1[C@H]2CC[C@@H]3[C@H]2C(C)(C)CCC[C@]13C`, the Potency result was “inactive”. In the case of `CC(CSC(=O)c1ccccc1)C(=O)N1C[C@@H](Sc2ccccc2)C[C@H]1C(=O)O` (stereo not given in full), the Potency result was “inactive”.

`O=C(O)c1ccco1`: the Potency result is “inactive”. On to `Cc1cccc(C)c1OCC(=O)N[C@@H](Cc1ccccc1)[C@@H](O)C[C@H](Cc1ccccc1)NC(=O)[C@H](C(C)C)N1CCCNC1=O`, for which the Potency entry was “inactive”. Take `Cn1c(=O)cc(Oc2ccc(F)cc2F)c2cnc(NCC(C)(C)O)nc21`: the Potency entry is “inactive”. `NC(N)=NCCC[C@H](N)C(=O)O`: the Potency entry was “inactive”.

As to `Nc1ncn([C@H]2C[C@H](O)[C@@H](CO)O2)c(=O)n1`, the Potency entry is “inactive”. `Nc1c(CC(=O)O)cccc1C(=O)c1ccc(Br)cc1`: the Potency result is “inactive”.

In the case of `CN(Cc1ccc(C(C)(C)C)cc1)Cc1cccc2ccccc12`, the Potency result was “inactive”. With `CC1=CC[C@H](C(C)C)C=C1`, the Potency result is “inactive”. `Cc1ncc(CO)c(C=O)c1O`: the Potency result is “inactive”.

`CCC(C)(C)CC`: the Potency result is “inactive”. As for `C[C@H](CCC(=O)O)[C@H]1CC[C@H]2[C@@H]3CC[C@@H]4C[C@H](O)CC[C@]4(C)[C@H]3C[C@H](O)[C@]12C`, the Potency result was “inactive”.

As to `CCCCC(CC)COC(=O)CCCCCCCCC(=O)OCC(CC)CCCC` (stereo not given), the Potency entry was “inactive”.

Take `CCCCc1nc2cccnc2n1Cc1ccc(-c2ccccc2-c2nnn[nH]2)cc1`: the Potency result was “inactive”. For `Nc1cccc(S(=O)(=O)c2cccc(N)c2)c1`, the Potency entry was “inactive”.
